Most compounds without a hit are left out; they make up all but 1.4% or so of the library.
12-LOX inh – Primary qHTS assay for inhibitors of human arachidonate 12S-lipoxygenase (ALOX12): Round 2 | Polyunsaturated fatty acid lipoxygenase ALOX12 (Homo sapiens), P18054 | purified 12hLO, xylenol orange hydroperoxide absorbance | Potency, µM (series often up to 108 µM), actives largely listed as inhibitors | 580,000 compounds, 1.1% hits
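Purified human 12hLO at 150 nM in 25 mM Hepes, 0.01% Triton X-100, pH 7.0, preincubated 15 min at room temperature with compound. Reaction started with 40 uM arachidonic acid, 30 min at room temperature. Hydroperoxide measured by Fe-xylenol orange, 573/405 nm absorbance ratio.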
Mm-Cpn inhibitor – Inhibitors of TCP-1 ring complex (TRiC) of Methanococcus maripaludis (MmCpn): qHTS; purified Mm-Cpn ATPase, ADP Transcreener TR-FRET; Chaperonin Mm-Cpn (Methanococcus maripaludis); Potency, µM (titrated, usually from 76.9 µM), usual class: inhibitors; AID 504842, 2011; 330,000 compounds, 0.031% hits; also: nearly all actives have a fitted effect of over 80% in size
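TR-FRET (320 nm excitation; 590 and 665 nm emission) reports ADP made from 10 uM ATP by 25 nM enzyme; compounds were preincubated 10 min, reaction run 30 min, both at 37°C.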
p53 reactivation – qHTS assay for re-activators of p53 using a Luc reporter; H1299 p53-A138V BP100-luciferase reporter, luminescence, 24 h; Potency, µM (top dose mostly 92.2 µM), most hits filed as activators; 320,000 compounds, 0.063% hits; AID 504706, 2011; also: nearly all actives have a fitted effect of over 45% in size
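H1299 (p53-null), stable ts p53-A138V + BP100-Luc; 1000 cells/well, Opti-MEM/10% FBS; cpd 4 pt, 1:5; 24 h, 37 deg C, 5% CO2; detection reagent 10 min RT; luminescence.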
S-ASM inh – Inhibitors of Secretory Acid Sphingomyelinase (S-ASM): qHTS. Sphingomyelin phosphodiesterase (Homo sapiens), P17405. placental ASM, HMU-PC fluorogenic substrate, 60 min. 340,000 compounds, 0.006% hits. Potency, µM (series often up to 57.5 µM), usual class: inhibitors
Target sequence (P17405 47-631 limits assumed): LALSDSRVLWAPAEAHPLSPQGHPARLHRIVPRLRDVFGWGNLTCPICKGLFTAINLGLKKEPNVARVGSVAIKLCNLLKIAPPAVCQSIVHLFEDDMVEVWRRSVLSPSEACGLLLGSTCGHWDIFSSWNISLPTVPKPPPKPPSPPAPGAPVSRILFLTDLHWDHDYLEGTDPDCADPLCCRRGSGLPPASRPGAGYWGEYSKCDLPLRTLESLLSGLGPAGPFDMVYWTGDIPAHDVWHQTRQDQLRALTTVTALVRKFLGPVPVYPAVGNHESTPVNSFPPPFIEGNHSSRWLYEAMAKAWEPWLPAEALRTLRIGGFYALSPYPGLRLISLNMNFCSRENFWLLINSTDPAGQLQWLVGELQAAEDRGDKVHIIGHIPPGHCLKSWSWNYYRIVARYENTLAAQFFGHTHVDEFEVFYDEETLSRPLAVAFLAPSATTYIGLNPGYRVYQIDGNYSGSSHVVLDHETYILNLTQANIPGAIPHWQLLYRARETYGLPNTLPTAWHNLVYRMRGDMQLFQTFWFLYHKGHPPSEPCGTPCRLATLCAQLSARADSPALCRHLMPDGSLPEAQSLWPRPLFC
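HMU-PC0 cleavage (9 uM final) by human placental ASM, 60 min at 37 °C following 10 min compound exposure at RT; stopped at pH 10, fluorescence Ex 386/Em 447 nm.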
CCT chaperon mod – High-Throughput Screening for Modulators of Cytosolic Chaperonin Activity | purified chaperonin ATPase assay, HTRF ADP detection, 30 min | activity change, % (test concentration not listed), hits read low | 360,000 compounds, 0.3% hits; in the data active = activity change below about -30%
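TRiC (40 or 20 nM final, by batch activity) in 30 mM Tris pH 7.4, 100 mM KCl, 5 mM MgCl2, 1 mM DTT was treated with compound at 76 uM single dose, then 10 uM ATP, 30 min at 37 °C. ADP was read by HTRF Transcreener.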
PINK1 expr mod – A Quantitative High throughput Screen to Identify Chemical Modulators of PINK1 Expression. PINK1 immunofluorescence, high-content cytometry, 24 h. Potency, µM (titrated, usually from 76.6 µM), most hits filed as activators. 410,000 compounds, 0.2% hits. AID 624263, 2012; active = well fitted activation curve with a large enough effect; inconclusive = small, poorly fitted or top-dose-only effect; cell line not stated here; also: nearly all actives have a fitted effect of over 65% in size
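Fluorescence from anti-PINK1 antibody, together with nuclear and cell stains, was scanned on a laser-scanning cytometer. Before staining, stable-line cells were incubated 24 hours with compounds at 5 concentrations; primary antibody 12 h at 10 degrees C.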
A number is an active result; . = inactive; ? = inconclusive; / = no result shown; ! = not active in a repeat. Unless noted, calls follow the shape of the dose curve; as a rule, active = well fitted curve in the direction sought with a large enough effect; inconclusive = small, poorly fitted or top-dose-only effect, or another doubt; inactive = no such curve, though single readings can be large; an effect the other way counts as inactive or inconclusive.

SMILES	12-LOX inh	Mm-Cpn inhibitor	p53 reactivation	S-ASM inh	CCT chaperon mod	PINK1 expr mod
CCc1ccc(OCC(O)Cn2cnc3cc(Cl)ccc3c2=O)cc1 (configuration not stated)	.	/	/	/	/	/
C=CCNc1nc(N)c(C(=O)c2ccccc2)s1	.	/	/	/	/	/
CC1CCC(NC(=O)c2cc(C3CC3)nc3ccccc23)CC1 (configuration not stated)	.	/	/	/	/	/
COC(=O)C(Br)(C(=O)OC)C(OC)(C(=O)OC)C(=O)OC	0.71µM	/	/	/	/	/
O=C(C[C@H]1C[C@H](C(=O)N2CCOCC2)[C@@]2(CCC3CCCC3)c3[nH]c4cc(-c5ccco5)ccc4c3CCN2C1=O)NCCN1CCOCC1	45µM	.	.	.	.	.
COc1ccc(NC(=O)CC2C(=O)N(C)C(=S)N2CCc2ccccc2F)cc1 (configuration not stated)	.	.	.	.	.	16µM
CC1CCC(NC(=O)c2cc(-c3ccccc3)nc3ccccc23)CC1 (configuration not stated)	0.79µM	/	/	/	/	/
Cc1ccc(NC(=O)Cc2nc(-c3c(N)n(CC(C)C)c(=O)n(C)c3=O)cs2)cc1	.	/	/	/	/	/
O=C(N[C@H]1CO[C@H]2[C@@H]1OC[C@@H]2n1cc(-c2ccccc2)nn1)c1ccc(C(F)(F)F)cc1	.	/	/	/	/	/
NC1CC(c2cc(N3CCN(c4nnc(C(F)(F)F)s4)CC3)ncn2)C1 (configuration not stated)	.	/	/	/	/	/
Cn1cccc1/C=N/N1CCN(Cc2cccc3ccccc23)CC1	18µM	.	.	.	.	.
CCCNC(=O)NC(C(N)=O)C(N)=O	.	/	/	/	/	/
Cc1cccc(NC(=O)OCc2ccccc2)c1	.	/	/	/	/	/
Cc1cc(OC(=O)c2cc(Br)ccc2Cl)c([N+](=O)[O-])c(=O)[nH]1	35µM	.	.	.	.	.
CCOc1ccccc1NC(C)C(=O)N(C)Cc1cccc(F)c1 (configuration not stated)	.	/	/	/	/	/
CC(C)(C)c1cc(C(=O)Nc2cccc(C(=O)O)c2)cc(C(C)(C)C)c1	.	/	/	/	/	/
COc1ccccc1NS(=O)(=O)c1cn(C)cn1	.	.	.	.	-53	.
CC1CCN(S(=O)(=O)c2ccc(-c3nc(C#N)c(NCCN4CCOCC4)o3)cc2)CC1	.	/	/	/	/	/
CN(C)c1ccc(C=Cc2ccnc3c(O)cccc23)cc1	11µM	/	/	/	.	.
CC(C)(C)NC(=O)c1csc(C(O)c2ccc(C(C)(C)C)cc2)n1 (configuration not stated)	.	/	/	/	/	/
CCOC(=O)c1nc(N(CC)Cc2ccccc2)c2ccccc2n1	.	/	/	/	/	/
COc1ccc2cc(CN(Cc3cccnc3)S(=O)(=O)c3ccccc3)c(=O)[nH]c2c1	45µM	.	.	.	.	.
O=C(COc1ccccc1)N1CC(CNc2cccnc2)C2(C1)CN(c1ccccc1)C2 (configuration not stated)	.	/	/	/	/	/
Cc1ccc(C(=O)O)cc1F	.	/	/	/	/	/
O=C(CN1CCN(C(=O)c2nn(-c3ccccc3)c(=O)c3ccccc23)CC1)N1CCCCCC1	.	/	/	/	/	/
SMILES	12-LOX inh	Mm-Cpn inhibitor	p53 reactivation	S-ASM inh	CCT chaperon mod	PINK1 expr mod
COc1ccccc1CNC(=O)c1ccc(N2CCCC2)c(NC(=O)Nc2cc(F)ccc2F)c1	.	/	/	/	/	/
COc1cccc(C#Cc2c(CO)[nH]c3ccccc23)c1	50µM	.	?	.	.	.
O=C(Cc1ccccc1Cl)N1CCC2(CC1)NC(=O)N(c1ccc(F)cc1)N2	2.2µM	/	/	/	/	/
CCCCOc1ccc(C(=O)NC(=S)NCCCO)cc1Br	7.9µM	/	/	/	/	/
CC1=C(C(=O)N(C)C)CC(CC(=O)NC(c2ccccc2)c2ccccc2)C(=O)N1Cc1ccccc1 (configuration not stated)	.	/	/	/	-48	.
CCOP(=O)(OCC)c1nc(-c2ccc([N+](=O)[O-])cc2)oc1NCc1ccc(C)cc1	10µM	/	/	/	/	/
Cc1cc2cc(NS(=O)(=O)c3ccccc3)ccc2[nH]1	.	/	/	/	/	/
Cc1ccc(C(C)C)c(OCC(=O)Nc2cccc(S(=O)(=O)NC3=NCCCCC3)c2)c1	.	.	.	.	-36	.
Cc1ccc(C(=O)N/C(=C\c2cccnc2)c2nc3ccccc3[nH]2)cc1	.	.	.	.	.	.
CSC1=N/C(=C\c2ccc(I)o2)C(=O)S1	5.6µM	/	/	/	/	/
CC(Sc1nc(CN2CCOCC2)nc2ccccc12)C(=O)c1cccc(Cl)c1 (configuration not stated)	.	/	/	/	/	/
O=C(CCCN1C(=O)c2cccc3cccc(c23)C1=O)OCC(=O)N1CCCCC1	.	/	/	/	.	.
O=C(COC(=O)c1cc(-c2ccc(F)cc2)nc2ccccc12)NC1CC1	.	/	/	/	/	/
O=C(NC1CCCCCC1)c1ccc(Cn2cnc3ccccc3c2=O)cc1	.	/	/	/	/	/
CCCSC1=N/C(=C\c2ccc([N+](=O)[O-])o2)C(=O)S1	40µM	.	.	.	.	.
Cn1c(=S)[nH]c2c(c1=O)C(C)(C)Cc1ccccc1-2	14µM	?	.	.	.	.
Cn1c(=S)c2[nH]c(SCc3cccnc3)nc2n(C)c1=O	3.2µM	/	/	.	.	.
CC(=NNC(=S)N1CCCC1)c1ccccn1	18µM	/	/	/	.	.
Cc1cc(C)cc(Nc2nc(N)c(C#N)c(CC#N)c2C#N)c1	.	/	/	/	/	/
COc1ccc2c(c1)C(C)=CC(C)(C)N2C(=O)Nc1cccc(Cl)c1	39.8µM	/	/	/	/	/
CCOc1ccccc1CN1CCC(N2CCCC(C(=O)NC3CC3)C2)CC1 (configuration not stated)	.	/	/	/	/	/
Oc1c(Cl)cc(Cl)cc1C=Nc1ccc(F)c(Cl)c1	.	/	/	/	/	/
FC(F)(F)c1ccccc1-c1cncnc1NCCN1CCOCC1	18µM	/	/	/	/	.
CCN1/C(=C/c2cccc[n+]2C)Sc2ccc(OC)cc21	.	.	.	.	.	25µM
CSCSC1=C(C#N)C(c2ccccc2Cl)C(C(C)=O)=C(C)N1 (configuration not stated)	?	.	.	.	.	.
SMILES	12-LOX inh	Mm-Cpn inhibitor	p53 reactivation	S-ASM inh	CCT chaperon mod	PINK1 expr mod
Brc1ccc(-c2noc(-c3ccncc3)n2)o1	.	/	/	/	/	/
O=c1nc(SCc2c(F)cccc2Cl)nc(-c2ccccc2)[nH]1	.	.	.	.	-31	.
Cc1sc(NC(=O)/C=C/c2cccs2)c(C#N)c1C	7.94µM	/	/	/	/	/
OC[C@@H]1O[C@H](CNCc2ccc(F)cc2)[C@H](N2CCOCC2)[C@@H]1O	28µM	/	/	/	/	/
COc1cccc(OC)c1C(=O)Nc1ccc2oc(-c3ccncc3)nc2c1	.	/	/	/	/	/
O=[N+]([O-])c1cc(C(F)(F)F)ccc1NCCc1c[nH]c2ccc(O)cc12	.	.	.	?	.	11.2µM
C[C@@H]1CN([C@@H](C)CO)C(=O)CCCn2cc(nn2)CO[C@H]1CN(C)S(=O)(=O)c1ccccc1C#N	.	/	/	/	-53	.
CCOC(=O)c1cc(-c2ccccc2)sc1NC(=S)Nc1cccc(C)n1	20µM	.	.	.	.	?
CSc1nsc(/C=C/Nc2ccc(F)cc2)c1C#N	?	.	.	.	.	.

Compound activity deposited in PubChem BioAssay by National Center for Advancing Translational Sciences (NCATS).
